# Most compounds without a hit are left out; they make up all but 31% or so of the library.
# PLAP activator = human PLAP activation | P05187 | purified PLAP enzyme, luminescent substrate read-out; active compounds read high | activation fold at 20 µM | actives 1.2% (n = 96,000); in the data active = activation fold above about 2
# CYP2C19 act = increases human CYP2C19 enzyme activity; 96,000 tested, under 10 active; activation factor at 5 µM; recombinant CYP2C19, luciferin-H EGE luminescence; active compounds read high; 0 = fully inhibited enzyme, 1 = untreated enzyme;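 active = activation factor of at least 2 at 5 µM in the primary screen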;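 also: 0 = wells with 2.5 mM tranylcypromine and 1 = vehicle-only wells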
# Target sequence (P33261 whole entry, looked up): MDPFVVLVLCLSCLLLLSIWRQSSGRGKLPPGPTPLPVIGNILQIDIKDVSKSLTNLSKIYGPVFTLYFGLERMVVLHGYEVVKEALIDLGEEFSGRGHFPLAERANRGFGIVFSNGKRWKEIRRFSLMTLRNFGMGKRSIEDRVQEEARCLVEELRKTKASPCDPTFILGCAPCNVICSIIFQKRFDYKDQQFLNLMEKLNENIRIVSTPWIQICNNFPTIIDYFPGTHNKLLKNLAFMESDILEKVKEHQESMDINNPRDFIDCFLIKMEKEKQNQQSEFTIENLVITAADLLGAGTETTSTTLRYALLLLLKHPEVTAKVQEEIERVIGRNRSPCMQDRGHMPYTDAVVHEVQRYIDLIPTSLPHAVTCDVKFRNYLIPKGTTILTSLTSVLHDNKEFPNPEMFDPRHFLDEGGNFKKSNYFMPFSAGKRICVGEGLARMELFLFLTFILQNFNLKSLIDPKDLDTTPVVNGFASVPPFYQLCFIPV
# CYP2C9 inhib = blocks human cytochrome P450 2C9 | P11712 | CYP2C9 Supersomes, luciferin-H conversion, luminescence | inhibition, % at 5 µM | actives 20% (n = 96,000);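 active = blocking of liver enzyme CYP2C9 beyond about 50% at 5 µM, limit read from the data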
# CYP2C9 act = increases human cytochrome P450 2C9 activity; actives 1.4% (n = 96,000); AID 1024; recombinant CYP2C9, luciferin-H conversion, luminescence; active compounds read high; factor 1 = untreated enzyme, 0 = blocked; activation factor at 5 µM; P11712;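 active = activation factor of 2 or more for CYP2C9 at a 5 µM dose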;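 also: 0 = sulfaphenazole-blocked wells and 1 = vehicle-only wells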
# CYP2C19 inhib = blocks human cytochrome P450 2C19; P33261; CYP2C19 Supersomes, luciferin-H EGE luminescence, 30 min; inhibition, % at 5 µM; actives 21% (n = 96,000); AID 778;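 active = CYP2C19 inhibition above a set limit at 5 µM in the primary screen, cut at about 50% in these data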;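 also: plate controls were negative control wells for no effect and 2.5 mM tranylcypromine positive control for full effect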
# * marks the source's active call; other numbers are inactive results; . = no result shown.
SMILES,PLAP activator,CYP2C19 act,CYP2C9 inhib,CYP2C9 act,CYP2C19 inhib
O=C(CSC1=NCCS1)N1CCCCCC1,0.8,0.4,-3,1,57*
COc1ccc(C(=O)CN2C(=O)C(C)(C)Oc3ccc(C(=O)N4CCCCCC4)cc32)cc1,1.4,0.4,78*,0.2,57*
CCOC(=O)c1ccc(CNC(=O)CSc2nnnn2-c2ccc(Cl)cc2)o1,0.9,0.7,7,0.9,34
CCOC(=O)C1CCN(Cc2ccc(F)c(Br)c2)CC1,1.8,0.4,50,0.5,63*
COC(=O)Nc1ccc(S(=O)(=O)N2CCN(c3ccc(F)cc3)CC2)cc1,0.9,1.1,-2,1,-6
CC(NS(=O)(=O)c1ccc(Cl)cc1)C(=O)NCc1ccco1 (centres undefined),1.2,0.3,31,0.7,66*
COc1cccc(N2CC(C)Cn3c2nc2c3c(=O)n(CCN3CCOCC3)c(=O)n2C)c1 (centres undefined),1.5,1.1,-1,1,-7
CCOc1ccc(Br)cc1C1C(C(=O)OC)=C(N)Oc2cc(N(C)C)ccc21 (centres undefined),1.4,0.1,85*,0.1,94*
CCCc1cc(C(=O)NCC(C)C)no1,0.9,0.7,15,0.8,33
COc1ccccc1-c1noc(-c2ccco2)n1,1,0.5,-5,1.1,50
CC(C)(C)n1[nH]c2c3c(ccc2c1=O)C(=O)c1ccccc1C3=O,1.1,0.7,43,0.6,30
CCOc1ccc(/C=N/NC(=O)Cc2csc(Nc3cccc(C(F)(F)F)c3)n2)cc1,1.6,0.9,23,0.8,8
CCOC(=O)c1ccc(NC(=O)CCS(=O)(=O)c2ccc(Br)s2)cc1,1.2,0.7,51*,0.5,29
CC(C)(C)c1ccccc1NC(=O)c1ccco1,1.1,0.5,32,0.7,53*
COc1ccc(Cn2c(C3CC3)nc3ccc(NC(=O)c4ccco4)cc3c2=O)cc1,1.3,0.5,55*,0.5,54*
O=[n+]1c2c(n([O-])c3cc(F)c(F)cc31)CCCC2,0.9,1.2,-16,1.2,-22
CC1(C)Oc2ccc(C(=O)NC3CCCC3)cc2N(CC(=O)NC2CCCCC2)C1=O,1.4,0.7,82*,0.2,34
CCOc1ccc(-c2cc(N)n(S(=O)(=O)c3ccc(OC)cc3)n2)cc1,0.7,1.1,44,0.6,-6
COC(=O)C1=C(C)N(c2cccc(Cl)c2)C(=O)C1,1.5,0.4,23,0.8,64*
COc1ccc2c(Cl)c(-c3nnc(SCC(N)=O)n3C)sc2c1,1.1,1.1,2,1,-15
Cc1cccc(NC(=O)CCCN2C(=O)c3cccc4cccc(c34)C2=O)c1,1,1.1,-53,1.5,-7
Cc1ccc(S(=O)(=O)Nc2ccc(NC(=O)CN3CCCCC3)cc2)cc1,1.1,1,72*,0.3,3
Cc1cc(N)n(-c2ncnc3scc(-c4ccccc4)c23)n1,0.9,0.9,17,0.8,10
COc1ccc(NC(=O)CCC2COc3ccccc3O2)c(OC)c1 (centres undefined),0.7,0.2,26,0.7,83*
CC(C)(C)C(=O)NCCn1ccc2ccccc21,1.3,0,42,0.6,97*
SMILES,PLAP activator,CYP2C19 act,CYP2C9 inhib,CYP2C9 act,CYP2C19 inhib
CCOC(=O)c1cc2c(=O)[nH]ccc2nc1C,1.1,1.1,-8,1.1,-11
COc1ccc(C)cc1NC(=O)CN(c1ccc(F)cc1)S(C)(=O)=O,1,0.7,65*,0.3,31
O=C(NCCOc1nc(N2CCOCC2)nc(N2CCOCC2)n1)Nc1ccc(Cl)cc1,0.9,0.7,16,0.8,31
CC(=O)c1c(C)[nH]c(C(=O)N2c3ccccc3CC2C)c1C (centres undefined),1.3,0.2,78*,0.2,77*
Cc1ccc(Oc2cc(C#N)c(C#N)cc2-n2nnc3ccccc32)cc1C,0.8,1.2,-20,1.2,-22
CCCOC(=O)C1=C(C)NC2=C(C(=O)CCC2)C1c1ccc(N(C)C)cc1 (centres undefined),1.2,0.8,56*,0.4,22
Cc1ccc2c(c1)nnn2C1CCN(C(=O)NC23CC4CC(CC(C4)C2)C3)CC1,0.9,0.5,3,1,55*
CCCC(=O)c1cc(F)c(N2CCN(S(=O)(=O)c3ccccc3)CC2)cc1C,0.9,0.8,15,0.8,21
Cc1ccc(C)c2[nH]c(=O)c(CCNC(=O)C(C)C)cc12,1.3,1.1,-13,1.1,-14
C=C1c2ccccc2NC(=O)N1c1ccc(C)cc1,0.8,0.7,30,0.7,26
O=C(C1CCN(S(=O)(=O)c2cnc[nH]2)CC1)N1CCN(c2ncccn2)CC1,1,1.2,-16,1.2,-17

# Source: PubChem (Sanford-Burnham Center for Chemical Genomics)
